{"source": "PubChem BioAssay (NCATS)", "note": "Inconclusive results are not listed. Where a call stands in place of a potency, no number is given. The source made the active and inactive calls. Calls follow the shape of the dose curve; as a rule, active = well fitted inhibition curve with a large enough effect; inconclusive = small, poorly fitted or top-dose-only effect; inactive = flat fitted curve, though single readings scatter."}
{"target": "Calcium and integrin-binding protein 1 (Homo sapiens) (UniProt Q99828)", "sequence (Q99828 whole entry, looked up)": "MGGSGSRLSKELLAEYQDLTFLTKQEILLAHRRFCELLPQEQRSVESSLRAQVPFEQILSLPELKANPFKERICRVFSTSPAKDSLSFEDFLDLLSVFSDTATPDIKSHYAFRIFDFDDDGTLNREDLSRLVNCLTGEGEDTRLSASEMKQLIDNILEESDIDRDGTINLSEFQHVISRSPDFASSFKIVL", "experiment": "Primary qHTS for Identification of Calcium Integrin Binding Protein 1 (CIB1) Competitor (AID 1508620);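 also: GST tagged CIB1 binding a fluorescein labelled alphaIIb integrin peptide tracer; top concentration of the series differs between compounds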", "conditions": "CIB1-GST / FITC-alphaIIb peptide fluorescence polarization; series mostly up to 114 µM", "outline": "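Fluorescence polarization competition: CIB1-GST (1 uM final) preincubated with compound 15 min at room temperature, then FITC-labeled alphaIIb peptide (100 nM final) added for another 15 min. Polarization read at Ex 480/Em 540.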"}
{"compound": "Cc1ccc(NS(=O)(=O)c2cccc(Cl)c2)cc1C", "Potency": "inactive"}
{"compound": "Cc1cc(C)nc(NC(=S)N2CCN(C3=Nc4ccccc4Oc4ccccc43)CC2)c1", "Potency": "inactive"}
{"compound": "c1csc(CNc2ncnc3ccc(-c4ccc5c(c4)OCCO5)cc23)c1", "Potency": "inactive"}
{"compound": "Cc1ccc(C)c(SC2CS(=O)(=O)c3ccccc32)c1", "note": "(configuration not stated)", "Potency": "inactive"}
{"compound": "N#Cc1c(-c2cc(C(F)(F)F)cc(C(F)(F)F)c2)no[n+]1[O-]", "Potency": "inactive"}
{"compound": "COc1cc(O)c(C(CC(=O)N2CCCC(C#N)C2)c2ccc3c(c2)OCO3)c(OC)c1", "note": "(configuration not stated)", "Potency": "inactive"}
{"compound": "Cc1cc2c(s1)c1cnn(Cc3cccc(C(F)(F)F)c3F)c(=O)c1n2C", "Potency": "inactive"}
{"compound": "O=C(O)c1ccc(O)c2ncc(-c3ccc(C(=O)N4CCNCC4)cc3)cc12", "Potency": "inactive"}
{"compound": "CC1=C(C(=O)NC2CCCCC2)C(c2ccccc2Br)N=C(Nc2nc3ccccc3o2)N1", "note": "(configuration not stated)", "Potency": "inactive"}
{"compound": "S=C(Nc1cc(Cl)ccn1)N1CCN(c2ccc(Cl)cc2Cl)CC1", "Potency": "inactive"}
{"compound": "Cc1nc(C)c(-c2ccc3ncnc(N(C)Cc4sccc4C)c3c2)s1", "Potency": "inactive"}
{"compound": "Cc1occc1-c1ccc2ncnc(NCc3ncc[nH]3)c2c1", "Potency": "inactive"}
{"compound": "Cc1cccc(CNc2ncnc3ccc(-c4ccc5c(ccn5C)c4)cc23)c1", "Potency": "inactive"}
{"compound": "Cc1ccccc1C(=O)N1CCc2cc(-c3nc(NC(=O)Cc4ccc5c(c4)OCCO5)sc3C)ccc21", "Potency": "inactive"}
{"compound": "CC(C)(C)NS(=O)(=O)c1cccc(-c2nnc(SCc3ccc(C(=O)O)cc3)n2-c2ccccc2)c1", "Potency": "inactive"}
{"compound": "Cn1nnnc1Sc1ncnc2scc(-c3ccc(Cl)cc3)c12", "Potency": "inactive"}
{"compound": "CCc1nn2c(=O)cc(-c3ccncc3)nc2s1", "Potency": "inactive"}
